# Test results from ChEMBL document CHEMBL1201862, “PubChem BioAssay data set” (2004).
# Among all 400,000 compounds or so, about 2,100 (0.53%) were called active. Another 14% or so got no clear call; they are omitted. The rule behind the calls is not given here. For the sample, actives were picked, then their nearest neighbours and some compounds at random.
# Biological target: Ataxin-2 (Homo sapiens) (UniProt Q99700)
# Experiment: qHTS for Inhibitors of ATXN expression.
# Type: functional
# Chain of Ataxin-2 (Homo sapiens) (Q99700 whole entry): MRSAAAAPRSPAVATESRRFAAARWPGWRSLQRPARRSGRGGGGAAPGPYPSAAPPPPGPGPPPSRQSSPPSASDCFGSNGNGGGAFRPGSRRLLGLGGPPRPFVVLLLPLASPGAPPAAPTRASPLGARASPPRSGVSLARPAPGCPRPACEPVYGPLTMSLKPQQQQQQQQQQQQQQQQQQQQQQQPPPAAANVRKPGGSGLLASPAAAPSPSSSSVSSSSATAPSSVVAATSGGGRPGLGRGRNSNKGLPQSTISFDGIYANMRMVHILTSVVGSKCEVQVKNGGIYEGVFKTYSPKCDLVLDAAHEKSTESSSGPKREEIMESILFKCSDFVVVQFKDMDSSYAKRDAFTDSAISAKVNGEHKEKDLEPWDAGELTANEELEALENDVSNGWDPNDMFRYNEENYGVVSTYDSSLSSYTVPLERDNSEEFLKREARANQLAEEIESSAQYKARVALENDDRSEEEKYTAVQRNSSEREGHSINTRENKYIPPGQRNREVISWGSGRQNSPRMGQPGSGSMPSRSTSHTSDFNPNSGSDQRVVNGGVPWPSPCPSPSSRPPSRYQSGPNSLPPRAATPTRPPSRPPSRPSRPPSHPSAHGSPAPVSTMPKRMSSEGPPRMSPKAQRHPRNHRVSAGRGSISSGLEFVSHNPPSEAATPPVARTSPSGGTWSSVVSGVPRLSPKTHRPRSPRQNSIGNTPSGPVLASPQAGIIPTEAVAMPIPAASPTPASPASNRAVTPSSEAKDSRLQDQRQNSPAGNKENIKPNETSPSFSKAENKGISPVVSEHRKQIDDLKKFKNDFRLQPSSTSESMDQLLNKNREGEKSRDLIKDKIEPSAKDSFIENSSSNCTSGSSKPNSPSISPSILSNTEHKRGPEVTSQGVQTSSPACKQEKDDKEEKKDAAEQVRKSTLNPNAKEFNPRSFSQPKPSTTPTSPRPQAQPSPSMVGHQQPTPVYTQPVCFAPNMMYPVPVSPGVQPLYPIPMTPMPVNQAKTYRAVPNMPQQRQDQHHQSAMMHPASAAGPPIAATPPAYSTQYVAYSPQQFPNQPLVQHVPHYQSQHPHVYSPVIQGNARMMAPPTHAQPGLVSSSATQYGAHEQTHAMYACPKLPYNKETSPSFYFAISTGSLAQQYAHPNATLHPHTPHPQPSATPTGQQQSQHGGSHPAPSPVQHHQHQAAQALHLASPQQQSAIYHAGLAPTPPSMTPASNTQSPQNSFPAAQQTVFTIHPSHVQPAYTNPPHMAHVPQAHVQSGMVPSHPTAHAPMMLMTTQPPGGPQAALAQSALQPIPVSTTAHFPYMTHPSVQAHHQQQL
row,SMILES,Potency
1,COc1ccc(C(=O)c2[nH]c(N)c(C(=O)NCCc3c[nH]c4ccccc34)c2-c2ccccc2Br)cc1,31.6 µM (active)
2,N=c1c(C(=O)NCC2CCCO2)cc2c(=O)n3ccccc3nc2n1Cc1ccc(Cl)cc1 (stereo unspecified),inactive
3,Cc1cc(C)c2c(N)c(C(=O)c3ccccc3)sc2n1,inactive
4,Cc1nc2scc(-c3ccccc3)c2c(=O)n1N=C1C=CC(=O)C=C1,inactive
5,Cc1ccc2nc3c(cc(C(=O)NCC4CCCO4)c(=N)n3CC3CCCO3)c(=O)n2c1 (stereo unspecified),inactive
6,CC(C)c1ccc(C2C(C#N)=C(N)Oc3c2oc(CO)cc3=O)cc1 (stereo unspecified),inactive
7,O=c1c(O)c(-c2cccs2)oc2ccccc12,inactive
8,COc1ccc(CC(=O)Nc2ccc(S(=O)(=O)N3CCN(C)CC3)cc2)cc1,inactive
9,CCn1cc(C(=O)OCC(=O)Nc2ccc(C)c(Cl)c2)c(=O)c2ccc(C)nc21,inactive
10,O=C(OCC(=O)N1CCCC1=O)C1CCN(S(=O)(=O)c2ccc(Cl)c(C(F)(F)F)c2)CC1,inactive
11,O=C(Nc1ccccc1)c1cc(S(=O)(=O)Nc2cccnc2)ccc1Cl,inactive
12,COC(=O)[C@]12CCCCC=C1N(Cc1ccc(Cl)cc1Cl)C(=O)[C@H](CC(=O)NCc1ccc(OC)c(OC)c1)C2,25.1 µM (active)
13,CCOC(=O)c1cc2c(=O)n3ccccc3nc2n(Cc2ccco2)/c1=N\C(=O)c1ccccc1Br,inactive
14,COc1cccc(/C=C/c2ccc3cccc(O)c3n2)c1OC,inactive
15,CCOC(=O)C1(CCOc2ccccc2)CCN(Cc2ccc(C#CCCO)cc2)CC1,inactive
16,CCO/C(O)=C1/C(CC)=Nc2ccccc2N=C1NS(=O)(=O)c1cccc(C(C)=O)c1,inactive
17,COc1ccc(/C=C2\CCc3c2nc2ccccc2c3C(=O)O)cc1OC,inactive
18,CCOC(=O)C1CCN(C(=O)c2ccc(CNS(=O)(=O)c3ccc(OC)cc3)cc2)CC1,inactive
19,O=C(O)c1cc(-c2ccc(-c3ccc(F)cc3)o2)nc2ccccc12,inactive
20,COc1ccc(/C=c2\s/c(=C/C(=O)c3ccc(C)cc3)[nH]c2=O)c(OC)c1,inactive
21,CCOc1ccc(C2C(C(=O)OC)=CN(CCOC)C=C2C(=O)OC)cc1,inactive
22,Cc1cccc(C)c1OCCn1c(C2CC(=O)N(Cc3ccc(F)cc3)C2)nc2ccccc21 (stereo unspecified),39.8 µM (active)
23,CCN(Cc1ccc(NC(C)=O)cc1)CC1CCCN(CCc2cccc(F)c2)C1 (stereo unspecified),inactive
24,Cc1cc(N(C)Cc2ccccc2)nc2cc(O)ccc12,inactive

row,SMILES,Potency
1,COc1ccc(/C=C/CN2CCCC(CCC(=O)NCc3ccc(F)c(F)c3)C2)cc1 (stereo unspecified),inactive
2,Cc1ccc(C)c(OC(C)C(=O)Nc2ccc(S(=O)(=O)Nc3nccs3)cc2)c1 (stereo unspecified),inactive
3,Cc1ccc(-n2ncc(C(=O)NCCN3CCc4ccccc4C3)c2C2CCN(C(=O)OC(C)(C)C)CC2)c(C)c1,20 µM (active)
4,Cc1cccc(OC(=O)c2ccc3c(=O)n4c(nc3c2)CCC4)c1,inactive
5,COC(=O)[C@]12CCCCC=C1N(Cc1ccc(Cl)cc1Cl)C(=O)[C@H](CC(=O)N1CCN(C(=O)C3CC3)CC1)C2,35.5 µM (active)
6,COc1ccc(S(=O)(=O)NCCc2cn3nc(C)c(C)nc3n2)cc1,inactive
7,CCCOc1ccc(C2c3c(-c4ccccc4O)n[nH]c3C(=O)N2CCCOCC)cc1OCC (stereo unspecified),22.4 µM (active)
8,CC(=O)CCC(=O)OCC(=O)c1ccc(C(F)(F)F)cc1,inactive
9,Cc1ccc(NC(=O)C2CC(=O)N(C(C)C)C2)cc1C (stereo unspecified),inactive
10,CC(=O)/C=C/n1c(=S)oc2ccccc21,9.47 µM (active)
11,O=[N+]([O-])c1ccc(-c2nc(NCC3CCCO3)c3ccccc3n2)cc1 (stereo unspecified),inactive
12,COc1cc(/C=C2\COC/C(=C\c3ccc(O)c(OC)c3)C2=O)ccc1O,31.6 µM (active)
13,CN1CCC(N(C)C(=O)c2sc3cc(F)ccc3c2Cl)CC1,inactive
14,CC(=O)Nc1cccc(C(=O)NC2CCCc3c2cnn3-c2ccc(C(C)(C)C)cc2)c1 (stereo unspecified),8.91 µM (active)
15,Cc1cc(O)nc(SCC(=O)Nc2ccnc3ccccc23)n1,inactive
16,Cc1ccc(Nc2nc(NCC3CC3)nc3ccsc23)c(C)c1,20 µM (active)
17,CN(C(=O)COC(=O)c1cc2ccccc2cc1O)c1ccccc1,inactive
18,Cc1ccc(CCNC(=O)c2cc(S(=O)(=O)N3CCOCC3)cn2C)cc1,inactive
19,COc1cc2c(C#CCCCO)c(-c3ccc(C#N)cc3)oc(=O)c2cc1OC,inactive
20,CCOC(=O)C1CCN(C(=O)c2cc3c(=O)n4ccccc4nc3n2C)CC1,inactive
21,O=C1C=CC(=O)N1CCNc1ncc(C(F)(F)F)cc1Cl,35.5 µM (active)
22,CCOc1ccc(NCc2cccn2-c2nnc(N3CCC(C(=O)NCCCN4CCCCC4CC)CC3)s2)cc1 (stereo unspecified),22.4 µM (active)
23,O=C(O)C1CCN(c2nc(-c3ccccc3)c3cc(Br)ccc3n2)CC1,inactive
24,Cc1ccc2sc(N(CCCN(C)C)C(=O)CCS(=O)(=O)c3ccccc3)nc2c1C,22.4 µM (active)

row,SMILES,Potency
1,COCC(=O)OC1CCn2c1nc1c2C(=O)C(C)=C(NC(C)=O)C1=O (stereo unspecified),10 µM (active)
2,CN(C)c1ccc(N=Nc2nc3ccccc3n2C)cc1,inactive
3,C/C(=N\N1C(=O)c2ccccc2NC1c1ccco1)c1ccccc1O (stereo unspecified),2 µM (active)
4,CN(CCO)c1nc(NCc2ccccc2)c2cnn(C)c2n1,inactive
5,COCc1ccc(C(=O)Nc2ccccc2C(=O)NCc2cccnc2)cc1,inactive
6,O=C(c1cc(Br)ccc1O)N1CCN(S(=O)(=O)Cc2ccccc2)CC1,inactive
7,O=C(Nc1ccccc1)c1ncoc1-c1ccc(Cl)cc1,inactive
8,O=C(CN(Cc1ccccc1)C(=O)c1csnn1)NCCc1ccccc1,inactive
9,O=C(CCCCCn1c(=S)[nH]c2ccc(N3CCOCC3)cc2c1=O)NCCc1ccccc1,inactive
10,COc1cccc2c1C(=O)C=C(C)C2=O,inactive
11,COc1ccccc1N1CCN(S(=O)(=O)c2ccc(-n3cnnn3)cc2)CC1,inactive
12,COc1ccc(N2CCN(C(=O)COC(=O)CCc3ccccc3)CC2)cc1,inactive
13,CCN(CC)CCCNC(=O)c1cn(-c2cccc(OC)c2)c(=O)c2ccccc12,inactive
14,C/C(=C\c1ccccc1)C(=O)c1c(C)cc(C)nc1O,inactive
15,O=c1oc2ccc3ccccc3c2cc1-c1nnc(-c2cccs2)o1,inactive
16,Fc1ccc(-[n+]2nc(Nc3ccccc3)sc2-c2c(Cl)cccc2Cl)cc1,20 µM (active)
17,O=c1c2ccccc2nc2ccccn12,inactive
18,CCC1CCCCN1c1nc2c(C=O)c(C)nn2c2ccccc12 (stereo unspecified),inactive
19,COc1ccccc1-c1noc(CSc2nnc(Cc3ccccc3)n2-c2ccc(C)c(C)c2)n1,35.5 µM (active)
20,O=C(O)c1cc(N/N=C/C=C/c2ccccc2)ccc1Cl,inactive
21,N#CCSc1ccc2nc(-c3ccccc3)cn2n1,inactive
22,CN(C(=S)NC(=O)C12CC3CC(CC(C3)C1)C2)c1ccc(O)cc1,inactive
23,CS(=O)(=O)c1cnc2c(-c3ccsc3)cnn2c1N,inactive
